Assay results: PubChem BioAssay AID1159580 (chemical genetic matrix, 2015)
Among all 5,500 compounds or so, about 2,000 (36%) were called active. Roughly 18% stayed inconclusive and do not appear here. Rule as the data show it: active = normalized growth mostly below about 0.91 (no sharp cut-off); inconclusive = no clear call, values can overlap the other calls; inactive = mostly above about 0.92. This is one part of the list.

Assay: chemical genetic growth profiling, strain panel (AID 1159580);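 also: tested at 20 µM; growth read once vehicle control cultures reached saturation at 30 °C; 1 = growth at the plate median or of vehicle wells; lower values mean less growth of the strain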
Settings: S. cerevisiae deletion strains, growth OD

Measured: normalized growth

COc1ccc(CN(CCN(C)C)c2ncccn2)cc1
inactive: locus YAL021C, strain ccr4, active compounds read low 1.01 | locus YAL026C, strain drs2, active compounds read low 1.04 | locus YAL030W, strain snc1, active compounds read low 0.997 | locus YBL061C, strain skt5, active compounds read low 1.01 | locus YBR009C, strain hhf1, active compounds read low 1.01 | locus YBR023C, strain chs3, active compounds read low 1.01 | locus YBR171W, strain sec66, active compounds read low 1.01 | locus YBR231C, strain swc5, active compounds read low 1.04 | locus YBR279W, strain paf1, active compounds read low 1.01 | locus YCL011C, strain gbp2, active compounds read low 1.01 | locus YCL016C, strain dcc1, active compounds read low 1.01 | locus YCL061C, strain MRC1, active compounds read low 1.02 | locus YCL069W, strain vba3, active compounds read low 1.01 | locus YCR088W, strain abp1, active compounds read low 1.01 | locus YDL005C, strain med2, active compounds read low 1.01 | locus YDL040C, strain nat1, active compounds read low 1.02 | locus YDR001C, strain nth1, active compounds read low 1.02 | locus YDR069C, strain doa4, active compounds read low 1 | locus YDR137W, strain rgp1, active compounds read low 1.01 | locus YDR159W, strain sac3, active compounds read low 0.992 | locus YDR195W, strain ref2 1 | locus YDR297W, strain sur2, active compounds read low 1.02 | locus YDR334W, strain swr1, active compounds read low 0.998 | locus YDR335W, strain msn5, active compounds read low 1.01 | locus YDR392W, strain spt3, active compounds read low 1.03 | locus YEL003W, strain gim4, active compounds read low 1.01 | locus YEL037C, strain rad23, active compounds read low 1.01 | locus YEL061C, strain CIN8 (second series), active compounds read low 1 | locus YER015W, strain faa2, active compounds read low 1.02 | locus YER016W, strain bim1, active compounds read low 1.02 | locus YER111C, strain swi4, active compounds read low 1.02 | locus YER155C, strain BEM2 (second series), active compounds read low 1.05 | locus YFR010W, strain ubp6, active compounds read low 1.01 | locus YGL167C, strain pmr1, active compounds read low 1.02 | locus YGL173C, strain kem1, active compounds read low 1.03 | locus YGL227W, strain vid30, active compounds read low 1.01 | locus YGL240W, strain doc1, active compounds read low 1.01 | locus YGL253W, strain hxk2, active compounds read low 1.02 | locus YHR013C, strain ard1, active compounds read low 1.01 | locus YHR027C, strain rpn1, active compounds read low 1.01 | locus YHR030C, strain SLT2, active compounds read low 1 | locus YHR079C, strain IRE1, active compounds read low 1 | locus YHR142W, strain chs7, active compounds read low 1.04 | locus YJL092W, strain hpr5, active compounds read low 1.03 | locus YJL095W, strain BCK1 (second series), active compounds read low 1.01 | locus YJL095W, strain BCK1, active compounds read low 1 | locus YJL115W, strain asf1, active compounds read low 1.01 | locus YJL129C, strain trk1, active compounds read low 1.01 | locus YJL154C, strain vps35, active compounds read low 1.01 | locus YJL164C, strain tpk1, active compounds read low 1.02 | locus YJL166W, strain qcr8, active compounds read low 0.995 | locus YJR066W, strain TOR1, active compounds read low 0.954 | locus YKL160W, strain elf1, active compounds read low 1.02 | locus YKR026C, strain gcn3, active compounds read low 1 | locus YKR091W, strain srl3, active compounds read low 1 | locus YLL001W, strain dnm1, active compounds read low 1.01 | locus YLL026W, active compounds read low 1 | locus YLL041C, strain sdh2, active compounds read low 0.995 | locus YLR027C, strain aat2, active compounds read low 1.01 | locus YLR113W, strain HOG1, active compounds read low 1 | locus YLR221C, strain rsa3, active compounds read low 0.998 | locus YLR258W, strain gsy2, active compounds read low 1.03 | locus YLR262C, strain YPT6 (second series), active compounds read low 1.01 | locus YLR320W, strain mms22, active compounds read low 1.01 | locus YLR342W, strain FKS1, active compounds read low 1.02 | locus YLR357W, strain rsc2, active compounds read low 1.01 | locus YLR370C, strain arc18, active compounds read low 1.03 | locus YLR384C, strain iki3, active compounds read low 1.02 | locus YML120C, strain ndi1, active compounds read low 1.01 | locus YMR058W, strain fet3, active compounds read low 1.03 | locus YMR125W, strain sto1, active compounds read low 1.01 | locus YMR129W, active compounds read low 1.02 | locus YMR205C, strain PFK2, active compounds read low 1.02 | locus YMR231W, strain pep5, active compounds read low 1.02 | locus YNL071W, strain lat1, active compounds read low 1.02 | locus YNL183C, strain NPR1, active compounds read low 0.943 | locus YNL209W, strain ssb2, active compounds read low 1.03 | locus YNL248C, strain rpa49, active compounds read low 1.03 | locus YNL322C, strain KRE1 (second series), active compounds read low 1.02 | locus YNR049C, strain mso1, active compounds read low 1.01 | locus YOR001W, strain rrp6, active compounds read low 1.01 | locus YOR070C, strain gyp1, active compounds read low 1.02 | locus YOR080W, strain dia2, active compounds read low 1.01 | locus YOR083W, strain WHI5, active compounds read low 0.981 | locus YOR106W, strain vam3, active compounds read low 1.02 | locus YOR231W, strain MKK1, active compounds read low 0.99 | locus YOR265W, strain rbl2, active compounds read low 1.02 | locus YOR270C, strain vph1, active compounds read low 1.03 | locus YOR290C, strain snf2, active compounds read low 1.02 | locus YPL051W, strain arl3, active compounds read low 1.02 | locus YPL078C, strain atp4, active compounds read low 1.02 | locus YPL106C, strain sse1, active compounds read low 0.994 | locus YPL240C, strain hsp82, active compounds read low 0.999 | locus YPL256C, strain CLN2, active compounds read low 0.991
